Experimental data as given in the supplement of paper PMC11732987, “Enantioselective OTUD7B fragment discovery through chemoproteomics screening and high-throughput optimisation” (Communications Chemistry, 2025).

Legend:
Experiment in all cases: log2 ratio of Biotin-Ahx-Ub-VS probe labelling (fragment/DMSO); higher = less target engagement (more negative = stronger competition), active = hit call of the paper (q ≤ 0.05, log2 ratio ≤ -1)
Conditions in all cases: compound concentration: 200 uM; treatment time: 3 h
USP19 = biological target: T1, USP19 (UniProt O94966)
T1 sequence (whole entry): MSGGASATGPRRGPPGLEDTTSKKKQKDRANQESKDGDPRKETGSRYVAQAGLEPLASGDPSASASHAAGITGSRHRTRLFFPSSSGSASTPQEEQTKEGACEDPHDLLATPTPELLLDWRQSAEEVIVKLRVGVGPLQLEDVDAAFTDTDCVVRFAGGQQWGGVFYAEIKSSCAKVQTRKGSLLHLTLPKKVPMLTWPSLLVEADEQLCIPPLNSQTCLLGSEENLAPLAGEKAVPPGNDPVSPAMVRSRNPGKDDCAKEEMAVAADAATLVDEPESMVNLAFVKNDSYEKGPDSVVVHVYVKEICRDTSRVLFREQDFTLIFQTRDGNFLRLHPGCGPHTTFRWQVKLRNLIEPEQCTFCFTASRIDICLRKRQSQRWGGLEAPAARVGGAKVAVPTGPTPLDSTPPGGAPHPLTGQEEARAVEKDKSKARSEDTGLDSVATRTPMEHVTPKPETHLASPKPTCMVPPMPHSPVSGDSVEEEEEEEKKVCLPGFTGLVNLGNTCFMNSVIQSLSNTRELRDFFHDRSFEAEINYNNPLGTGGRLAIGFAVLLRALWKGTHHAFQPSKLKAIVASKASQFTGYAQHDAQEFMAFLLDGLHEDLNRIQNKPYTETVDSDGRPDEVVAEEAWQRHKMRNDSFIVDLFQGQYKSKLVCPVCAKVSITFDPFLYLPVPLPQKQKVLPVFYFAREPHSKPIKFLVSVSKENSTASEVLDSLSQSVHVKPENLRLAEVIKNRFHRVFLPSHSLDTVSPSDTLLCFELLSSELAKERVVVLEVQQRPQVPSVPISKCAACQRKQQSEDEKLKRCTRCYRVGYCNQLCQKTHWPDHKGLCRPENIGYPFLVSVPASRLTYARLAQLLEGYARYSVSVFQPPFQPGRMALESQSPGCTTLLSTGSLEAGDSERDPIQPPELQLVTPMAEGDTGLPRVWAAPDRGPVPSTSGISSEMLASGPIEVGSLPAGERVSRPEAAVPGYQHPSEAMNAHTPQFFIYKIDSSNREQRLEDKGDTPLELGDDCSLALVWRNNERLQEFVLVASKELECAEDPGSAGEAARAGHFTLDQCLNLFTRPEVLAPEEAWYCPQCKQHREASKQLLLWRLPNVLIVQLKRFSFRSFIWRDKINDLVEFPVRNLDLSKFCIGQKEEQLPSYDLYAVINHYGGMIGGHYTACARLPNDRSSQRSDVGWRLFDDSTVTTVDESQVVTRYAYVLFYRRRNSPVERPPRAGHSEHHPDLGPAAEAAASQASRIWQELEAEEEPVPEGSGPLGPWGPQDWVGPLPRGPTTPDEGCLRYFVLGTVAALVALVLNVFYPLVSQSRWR
In short: (§1)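 The table lists average log2 ratios of fragment over vehicle, from an unpaired t-test on global-median-normalised Spectronaut label-free quantities. Proteins with ≥2 unique peptides were used. Samples were HEK293T lysate (495 µg) treated in triplicate with fragment at 200 µM or vehicle for 3 h, then with Biotin-Ahx-Ub-VS (0.5 µM final) for 1 h, with labelled DUBs NeutrAvidin-enriched and run by diaPASEF LC-MS/MS.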

USP22 = biological target: T2, USP22 (UniProt Q9UPT9)
T2 sequence (whole entry): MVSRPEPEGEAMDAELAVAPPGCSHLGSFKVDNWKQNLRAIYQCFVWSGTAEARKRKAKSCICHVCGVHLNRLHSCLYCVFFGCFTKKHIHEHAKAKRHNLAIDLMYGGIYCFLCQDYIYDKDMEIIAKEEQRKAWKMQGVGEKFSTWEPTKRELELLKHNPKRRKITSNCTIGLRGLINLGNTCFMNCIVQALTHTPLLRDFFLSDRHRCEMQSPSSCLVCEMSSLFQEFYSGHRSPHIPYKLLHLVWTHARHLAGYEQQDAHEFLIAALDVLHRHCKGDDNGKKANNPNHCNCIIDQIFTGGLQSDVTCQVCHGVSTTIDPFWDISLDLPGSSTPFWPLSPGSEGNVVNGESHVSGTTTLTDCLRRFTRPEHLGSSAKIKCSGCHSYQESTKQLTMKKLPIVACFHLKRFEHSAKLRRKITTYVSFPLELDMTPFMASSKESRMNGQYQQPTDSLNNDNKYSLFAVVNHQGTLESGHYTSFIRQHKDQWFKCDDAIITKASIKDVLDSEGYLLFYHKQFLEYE
In short: as §1

USP24 = USP24 (UniProt Q9UPU5)
In short: as §1

USP25 = biological target: T3, USP25 (UniProt Q9UHP3)
T3 sequence (whole entry): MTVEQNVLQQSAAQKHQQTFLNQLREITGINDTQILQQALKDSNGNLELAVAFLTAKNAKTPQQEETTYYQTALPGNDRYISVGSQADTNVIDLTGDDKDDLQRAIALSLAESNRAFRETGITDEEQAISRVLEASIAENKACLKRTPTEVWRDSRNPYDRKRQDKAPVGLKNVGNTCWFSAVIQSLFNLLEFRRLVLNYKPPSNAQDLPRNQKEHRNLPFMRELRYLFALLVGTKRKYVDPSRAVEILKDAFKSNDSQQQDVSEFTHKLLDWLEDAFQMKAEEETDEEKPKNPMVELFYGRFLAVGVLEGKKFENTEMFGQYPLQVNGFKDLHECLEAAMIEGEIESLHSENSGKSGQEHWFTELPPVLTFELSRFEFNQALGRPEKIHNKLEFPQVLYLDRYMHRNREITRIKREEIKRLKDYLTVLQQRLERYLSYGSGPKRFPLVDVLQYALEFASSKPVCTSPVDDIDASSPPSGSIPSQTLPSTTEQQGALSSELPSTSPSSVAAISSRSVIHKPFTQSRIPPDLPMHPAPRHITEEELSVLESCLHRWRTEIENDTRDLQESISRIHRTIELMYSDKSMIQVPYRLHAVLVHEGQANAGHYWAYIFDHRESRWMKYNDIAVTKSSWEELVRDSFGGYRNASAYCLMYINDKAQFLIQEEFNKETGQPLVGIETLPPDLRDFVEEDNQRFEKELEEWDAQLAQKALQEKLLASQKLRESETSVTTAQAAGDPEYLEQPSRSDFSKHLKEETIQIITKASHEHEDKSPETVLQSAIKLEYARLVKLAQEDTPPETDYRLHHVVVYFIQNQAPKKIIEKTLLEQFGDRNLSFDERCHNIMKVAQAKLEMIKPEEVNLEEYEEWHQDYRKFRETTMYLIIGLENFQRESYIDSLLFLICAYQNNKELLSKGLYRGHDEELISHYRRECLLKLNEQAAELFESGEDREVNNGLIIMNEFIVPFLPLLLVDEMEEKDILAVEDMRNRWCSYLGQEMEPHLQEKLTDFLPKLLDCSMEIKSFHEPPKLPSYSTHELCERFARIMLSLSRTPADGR
In short: as §1

USP28 = biological target: T4, USP28 (UniProt Q96RU2)
T4 sequence (whole entry): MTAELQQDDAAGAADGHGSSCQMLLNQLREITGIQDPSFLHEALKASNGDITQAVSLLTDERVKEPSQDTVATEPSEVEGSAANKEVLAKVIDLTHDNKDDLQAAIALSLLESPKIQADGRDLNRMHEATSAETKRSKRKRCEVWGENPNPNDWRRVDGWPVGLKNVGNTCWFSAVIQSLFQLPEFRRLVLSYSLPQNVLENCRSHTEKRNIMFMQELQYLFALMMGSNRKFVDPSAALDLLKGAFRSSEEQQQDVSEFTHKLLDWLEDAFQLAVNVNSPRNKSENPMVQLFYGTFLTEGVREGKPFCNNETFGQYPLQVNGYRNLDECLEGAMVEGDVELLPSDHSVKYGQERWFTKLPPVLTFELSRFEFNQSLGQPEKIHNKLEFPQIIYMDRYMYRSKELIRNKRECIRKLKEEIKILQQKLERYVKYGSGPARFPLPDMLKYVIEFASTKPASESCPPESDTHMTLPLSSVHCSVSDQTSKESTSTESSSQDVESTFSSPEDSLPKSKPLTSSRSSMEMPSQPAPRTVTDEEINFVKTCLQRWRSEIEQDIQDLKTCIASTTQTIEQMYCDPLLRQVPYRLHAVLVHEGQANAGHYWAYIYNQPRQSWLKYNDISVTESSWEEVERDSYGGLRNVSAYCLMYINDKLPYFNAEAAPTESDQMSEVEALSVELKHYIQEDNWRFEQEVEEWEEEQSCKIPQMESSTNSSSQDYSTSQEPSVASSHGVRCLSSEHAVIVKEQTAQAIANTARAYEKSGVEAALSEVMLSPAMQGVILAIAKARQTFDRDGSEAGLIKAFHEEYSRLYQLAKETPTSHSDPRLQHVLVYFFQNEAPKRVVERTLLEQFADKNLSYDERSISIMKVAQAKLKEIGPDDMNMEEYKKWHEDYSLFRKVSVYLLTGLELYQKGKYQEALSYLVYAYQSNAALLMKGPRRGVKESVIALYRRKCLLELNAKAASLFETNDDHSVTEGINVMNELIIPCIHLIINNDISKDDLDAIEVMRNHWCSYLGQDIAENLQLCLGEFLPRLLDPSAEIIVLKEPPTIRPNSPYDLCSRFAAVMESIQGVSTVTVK
In short: as §1

Measured: log2 ratio of Biotin-Ahx-Ub-VS probe labelling

Sequence of USP24 (Q9UPU5 whole entry): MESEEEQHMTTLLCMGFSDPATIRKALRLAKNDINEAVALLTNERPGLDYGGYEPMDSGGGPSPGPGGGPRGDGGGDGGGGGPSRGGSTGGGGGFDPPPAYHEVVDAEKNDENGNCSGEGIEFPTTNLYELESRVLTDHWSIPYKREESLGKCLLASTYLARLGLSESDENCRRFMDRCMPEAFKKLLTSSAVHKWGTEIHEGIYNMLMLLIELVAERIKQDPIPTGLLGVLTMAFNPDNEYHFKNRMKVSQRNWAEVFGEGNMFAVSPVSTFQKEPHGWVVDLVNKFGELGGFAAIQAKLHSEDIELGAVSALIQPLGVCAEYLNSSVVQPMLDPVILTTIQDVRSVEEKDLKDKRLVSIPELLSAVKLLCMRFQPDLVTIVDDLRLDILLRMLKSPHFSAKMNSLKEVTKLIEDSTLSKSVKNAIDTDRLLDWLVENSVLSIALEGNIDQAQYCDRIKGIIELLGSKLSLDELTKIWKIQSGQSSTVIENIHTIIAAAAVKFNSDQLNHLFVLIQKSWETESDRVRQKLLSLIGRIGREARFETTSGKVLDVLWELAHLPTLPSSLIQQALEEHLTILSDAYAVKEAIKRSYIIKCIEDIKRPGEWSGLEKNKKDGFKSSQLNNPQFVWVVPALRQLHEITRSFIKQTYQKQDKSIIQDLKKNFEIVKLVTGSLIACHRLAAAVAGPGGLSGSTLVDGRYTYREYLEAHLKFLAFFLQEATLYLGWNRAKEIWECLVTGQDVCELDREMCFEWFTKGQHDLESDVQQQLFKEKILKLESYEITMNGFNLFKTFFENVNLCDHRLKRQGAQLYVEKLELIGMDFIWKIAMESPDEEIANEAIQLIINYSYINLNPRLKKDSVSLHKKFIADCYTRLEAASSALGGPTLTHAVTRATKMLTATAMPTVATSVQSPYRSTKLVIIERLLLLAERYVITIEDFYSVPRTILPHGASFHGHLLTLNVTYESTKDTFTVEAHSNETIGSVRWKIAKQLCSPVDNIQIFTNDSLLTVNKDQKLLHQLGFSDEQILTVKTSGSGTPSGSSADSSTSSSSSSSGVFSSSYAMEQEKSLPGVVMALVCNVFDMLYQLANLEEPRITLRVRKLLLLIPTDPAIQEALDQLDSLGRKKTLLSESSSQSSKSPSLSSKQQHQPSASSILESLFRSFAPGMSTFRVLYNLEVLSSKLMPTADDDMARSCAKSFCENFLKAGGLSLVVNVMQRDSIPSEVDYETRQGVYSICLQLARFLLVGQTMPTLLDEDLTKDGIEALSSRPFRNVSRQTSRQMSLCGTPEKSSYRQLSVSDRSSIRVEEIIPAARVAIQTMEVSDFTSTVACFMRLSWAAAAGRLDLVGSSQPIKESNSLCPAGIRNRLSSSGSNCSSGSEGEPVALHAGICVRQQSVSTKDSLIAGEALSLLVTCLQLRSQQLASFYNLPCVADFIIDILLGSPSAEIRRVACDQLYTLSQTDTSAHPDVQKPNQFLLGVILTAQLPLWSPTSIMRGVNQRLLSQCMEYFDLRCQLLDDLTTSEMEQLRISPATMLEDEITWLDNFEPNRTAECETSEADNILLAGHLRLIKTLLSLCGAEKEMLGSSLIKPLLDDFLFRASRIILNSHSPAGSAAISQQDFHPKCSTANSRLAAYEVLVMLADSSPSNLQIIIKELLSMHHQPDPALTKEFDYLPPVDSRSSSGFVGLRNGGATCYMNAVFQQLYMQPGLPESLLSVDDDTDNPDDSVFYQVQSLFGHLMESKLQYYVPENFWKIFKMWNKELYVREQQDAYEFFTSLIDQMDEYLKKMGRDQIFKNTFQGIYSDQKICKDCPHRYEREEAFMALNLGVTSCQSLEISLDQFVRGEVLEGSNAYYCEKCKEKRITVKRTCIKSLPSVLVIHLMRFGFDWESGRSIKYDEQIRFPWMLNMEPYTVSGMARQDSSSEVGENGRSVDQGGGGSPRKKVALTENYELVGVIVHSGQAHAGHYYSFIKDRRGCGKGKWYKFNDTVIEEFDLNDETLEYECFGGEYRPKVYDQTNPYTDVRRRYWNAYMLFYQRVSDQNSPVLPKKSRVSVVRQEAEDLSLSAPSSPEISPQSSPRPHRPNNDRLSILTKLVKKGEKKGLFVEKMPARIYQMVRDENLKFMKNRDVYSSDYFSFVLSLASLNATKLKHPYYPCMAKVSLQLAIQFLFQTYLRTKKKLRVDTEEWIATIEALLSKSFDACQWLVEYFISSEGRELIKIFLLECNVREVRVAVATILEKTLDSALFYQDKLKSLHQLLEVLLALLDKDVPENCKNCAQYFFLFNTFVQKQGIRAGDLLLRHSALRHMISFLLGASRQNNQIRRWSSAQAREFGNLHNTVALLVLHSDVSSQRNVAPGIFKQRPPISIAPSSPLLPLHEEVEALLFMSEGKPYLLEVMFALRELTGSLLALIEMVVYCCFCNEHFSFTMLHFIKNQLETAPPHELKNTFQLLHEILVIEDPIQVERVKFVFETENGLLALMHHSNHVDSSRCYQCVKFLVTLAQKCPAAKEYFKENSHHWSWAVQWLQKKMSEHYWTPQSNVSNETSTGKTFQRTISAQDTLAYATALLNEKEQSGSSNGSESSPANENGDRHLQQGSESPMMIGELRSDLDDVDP

O=C(CCl)N[C@H]1CCS(=O)(=O)c2ccccc21
inactive: USP19 -0.274 | USP22 -0.119 | USP24 -0.386 | USP25 -0.264 | USP28 -0.582
